Consider nine molecules from paper PMC5540273 (PLoS ONE, 2017).

Some test systems named below: CSNK1G1; CSNK1G2; CSNK1G3; CSNK2A1; CSNK2A2; DAPK1; DAPK2; DAPK3; DDR1; DDR2; DMPK; DYRK1A.
Settings in all cases: concentration: 1 μM,replicates: in singlicate; n = 1
Another assay deals with T1, CTK.
T1 construct: gene MATK

The next assay concerns T2, DCAMKL1.
T2 construct: gene DCLK1

The test system of the next assay is T3, DCAMKL2.
T3 construct: gene DCLK2

The next assay has as its system T4, DCAMKL3.
T4 construct: gene DCLK3

A further assay relates to T5, DLK.
T5 construct: gene MAP3K12

The subject of the next assay is T6, DMPK2.
T6 construct: gene CDC42BPG

The test system of a further assay is T7, DRAK1.
T7 construct: gene STK17A

The subject of another assay is T8, DRAK2.
T8 construct: gene STK17B
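Further: KINOMEscan kinase panel screen.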

With `CN(c1cccc(CNc2nc(Nc3ccc4c(c3)CC(=O)N4)ncc2C(F)(F)F)c1)S(C)(=O)=O`, the “%Inh” value in the assay with CSNK1G1 was found to be 0%; in the assay on CSNK1G2, 5%; with CSNK1G3 it was 16%; in the assay with CSNK2A1 it was 35%; with CSNK2A2, 44%; in the assay on CTK it was 0%. Besides, the “%Inh” value with DAPK1 came to 35%; in the assay with DAPK2, 0%; with DAPK3, 1%; in the assay with DCAMKL1, 55%; with DCAMKL2, 9%; with DCAMKL3, 86%. Moreover, the “%Inh” value in the assay on DDR1 was found to be 43%; in the assay with DDR2 it was 3%; in the assay on DLK it was 4%; in the assay on DMPK2 it was 0%; in the assay with DMPK, 0%; in the assay with DRAK1 it was 99.4%. Also, the “%Inh” value with DRAK2 worked out at 97.5%; with DYRK1A, 74%.

Consider `CC(=O)c1c(-c2ccncc2)[nH]c(-c2ccncc2)c1C` [GW493036], for which the “%Inh” value is 84% in the assay on CSNK1G1; 98.6% in the assay on CSNK1G2; 98.6% with CSNK1G3; 0% with CSNK2A1; 8% in the assay on CSNK2A2; 0% in the assay with CTK. Further, the “%Inh” value in the assay with DAPK1 is 0%; in the assay with DAPK2 it was 0%; in the assay on DAPK3, 19%; in the assay with DCAMKL1, 25%; in the assay with DCAMKL2 it was 3%; in the assay on DCAMKL3, 0%. Also, the “%Inh” value is recorded as 67% with DDR1; 0% in the assay with DDR2; 0% with DLK; 0% in the assay on DMPK2; 23% with DMPK; 44% with DRAK1. The “%Inh” value in the assay on DRAK2 came out at 76%; with DYRK1A it was 99.9%.

`Cc1ccc(CC(=O)N2CCc3cc(-c4cn(C)c5ncnc(N)c45)ccc32)cc1` [GSK2634758]: the “%Inh” value with CSNK1G1 was 30%; in the assay with CSNK1G2, 26%; in the assay on CSNK1G3 it was 26%; in the assay on CSNK2A1, 0%; in the assay on CSNK2A2 it was 0%; in the assay with CTK, 0%. For the same molecule, the “%Inh” value in the assay with DAPK1 came to 0%; in the assay with DAPK2, 5%; with DAPK3, 0%; in the assay with DCAMKL1, 0%; in the assay with DCAMKL2, 0%; with DCAMKL3, 0%. The “%Inh” value in the assay with DDR1 is reported as 61%; with DDR2, 44%; with DLK, 21%; with DMPK2, 68%; with DMPK it was 15%; with DRAK1, 0%. The “%Inh” value in the assay with DRAK2 and in the assay on DYRK1A was 0% in each case.

Turning to `COc1cc2nccc(Nc3ccc(Oc4ccccc4)cc3)c2cc1OC.Cl` [GI261656], the “%Inh” value came out at 0% with CSNK1G1; 0% in the assay with CSNK1G2; 25% with CSNK1G3; 0% in the assay with CSNK2A1; 24% in the assay with CSNK2A2; 0% in the assay with CTK. In addition, the “%Inh” value was 0% with DAPK1; 0% with DAPK2; 2% in the assay with DAPK3; 0% in the assay with DCAMKL1; 0% with DCAMKL2; 1% in the assay with DCAMKL3. Moreover, the “%Inh” value with DDR1 is reported as 0%; in the assay on DDR2 it was 22%; in the assay on DLK, 34%; in the assay with DMPK2, 6%; in the assay on DMPK it was 0%; in the assay with DRAK1, 0%. Also, the “%Inh” value in the assay with DRAK2 and in the assay with DYRK1A was 0% throughout.

As for `Cc1cccc2c(-c3ccncc3)c(-c3ccc(F)cc3)nn12.Cl` [GW461487], the “%Inh” value is given as 11% with CSNK1G1; 0% in the assay on CSNK1G2; 26% with CSNK1G3; 96.6% with CSNK2A1; 10% in the assay with CSNK2A2; 0% in the assay with CTK. For the same molecule, the “%Inh” value in the assay with DAPK1 was 18%; with DAPK2 it was 0%; with DAPK3, 0%; in the assay on DCAMKL1 it was 10%; in the assay with DCAMKL2, 0%; in the assay with DCAMKL3 it was 0%. For the same molecule, the “%Inh” value with DDR1 is 54%; in the assay with DDR2 it was 41%; in the assay with DLK, 27%; in the assay with DMPK2 it was 43%; in the assay with DMPK it was 0%; in the assay with DRAK1, 7%. Besides, the “%Inh” value in the assay on DRAK2 was 0%; in the assay on DYRK1A, 10%.

For `COC(=O)Nc1nc2cc(Oc3ccc(NC(=O)Nc4cc(C(F)(F)F)ccc4Cl)cc3)ccc2[nH]1.Cl` [GW697465], the “%Inh” value turned out to be 0% in the assay on CSNK1G1; 0% in the assay on CSNK1G2; 8% in the assay with CSNK1G3; 0% in the assay with CSNK2A1; 0% in the assay with CSNK2A2; 0% in the assay on CTK. Further, the “%Inh” value in the assay with DAPK1 came out at 2%; in the assay on DAPK2, 0%; in the assay with DAPK3, 0%; in the assay with DCAMKL1, 0%; with DCAMKL2, 11%; in the assay with DCAMKL3 it was 31%. Also, the “%Inh” value is recorded as 100% in the assay on DDR1; 98.3% in the assay with DDR2; 60% with DLK; 0% with DMPK2; 0% with DMPK; 2% in the assay with DRAK1. For the same molecule, the “%Inh” value in the assay on DRAK2 and in the assay with DYRK1A was 0% in each case.

`Cc1nnc(-c2ccc3occ(-c4ccc(S(C)=O)cc4)c3n2)o1` (stereo not drawn): the “%Inh” value in the assay on CSNK1G1 amounted to 17%; with CSNK1G2, 0%; in the assay with CSNK1G3, 0%; with CSNK2A1 it was 0%; in the assay on CSNK2A2, 0%; in the assay with CTK, 0%. The “%Inh” value in the assay on DAPK1, in the assay on DAPK2, in the assay with DAPK3, in the assay on DCAMKL1, in the assay with DCAMKL2 and in the assay with DCAMKL3 was 0% in each case. In addition, the “%Inh” value was 0% with DDR1; 1% with DDR2; 0% in the assay with DLK; 0% with DMPK2; 0% with DMPK; 0% in the assay with DRAK1. For the same molecule, the “%Inh” value with DRAK2 and in the assay on DYRK1A was 0% in each case.

Regarding `CN1CCN(CCNc2nc3cc(Oc4ccc(NC(=O)Nc5cc(C(F)(F)F)ccc5F)cc4)ccc3[nH]2)CC1.Cl.Cl` [GW768504], the “%Inh” value in the assay with CSNK1G1 was determined as 0%; in the assay with CSNK1G2 it was 0%; with CSNK1G3, 0%; in the assay on CSNK2A1, 0%; in the assay with CSNK2A2, 7%; in the assay with CTK, 0%. Further, the “%Inh” value was found to be 0% with DAPK1; 0% with DAPK2; 0% with DAPK3; 34% with DCAMKL1; 10% in the assay on DCAMKL2; 0% in the assay with DCAMKL3. For the same molecule, the “%Inh” value in the assay with DDR1 turned out to be 96.9%; in the assay with DDR2, 99.2%; with DLK it was 0%; with DMPK2 it was 10%; with DMPK, 0%; with DRAK1 it was 0%. Also, the “%Inh” value is listed as 17% in the assay with DRAK2 and 0% with DYRK1A.

Take `O=C(NCC1CC1)c1ccc(-c2cc(C(=O)NC3CC3)ccc2F)cc1` [GW810445]: the “%Inh” value with CSNK1G1, with CSNK1G2, in the assay on CSNK1G3, in the assay on CSNK2A1, in the assay with CSNK2A2 and in the assay on CTK was 0% in each case. For the same molecule, the “%Inh” value in the assay on DAPK1 came to 0%; in the assay on DAPK2 it was 3%; in the assay with DAPK3, 19%; in the assay with DCAMKL1 it was 0%; with DCAMKL2, 22%; in the assay with DCAMKL3 it was 0%. For the same molecule, the “%Inh” value in the assay on DDR1 is on record as 0%; with DDR2, 35%; with DLK, 12%; in the assay on DMPK2, 0%; in the assay with DMPK, 0%; with DRAK1, 0%. The “%Inh” value in the assay on DRAK2 and with DYRK1A was 0% each time.
